# Out of some 310,000 compounds screened, about 14,000 (4.5%) showed an effect of 50% or more. Effects have a minus sign here. The entries come from a sample that favours strong results as a whole.
# Biological target: human ether-à-go-go-related gene (hERG) potassium channel (human, UniProt Q12809)
# Assay: primary screen, population patch clamp on CHO cells stably expressing hERG; higher = less effect of the substance
# 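Note: peak tail current of the secondary pulse compared with the same well before compound.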
# Sequence of human ether-à-go-go-related gene (hERG) potassium channel (Q12809 whole entry, looked up): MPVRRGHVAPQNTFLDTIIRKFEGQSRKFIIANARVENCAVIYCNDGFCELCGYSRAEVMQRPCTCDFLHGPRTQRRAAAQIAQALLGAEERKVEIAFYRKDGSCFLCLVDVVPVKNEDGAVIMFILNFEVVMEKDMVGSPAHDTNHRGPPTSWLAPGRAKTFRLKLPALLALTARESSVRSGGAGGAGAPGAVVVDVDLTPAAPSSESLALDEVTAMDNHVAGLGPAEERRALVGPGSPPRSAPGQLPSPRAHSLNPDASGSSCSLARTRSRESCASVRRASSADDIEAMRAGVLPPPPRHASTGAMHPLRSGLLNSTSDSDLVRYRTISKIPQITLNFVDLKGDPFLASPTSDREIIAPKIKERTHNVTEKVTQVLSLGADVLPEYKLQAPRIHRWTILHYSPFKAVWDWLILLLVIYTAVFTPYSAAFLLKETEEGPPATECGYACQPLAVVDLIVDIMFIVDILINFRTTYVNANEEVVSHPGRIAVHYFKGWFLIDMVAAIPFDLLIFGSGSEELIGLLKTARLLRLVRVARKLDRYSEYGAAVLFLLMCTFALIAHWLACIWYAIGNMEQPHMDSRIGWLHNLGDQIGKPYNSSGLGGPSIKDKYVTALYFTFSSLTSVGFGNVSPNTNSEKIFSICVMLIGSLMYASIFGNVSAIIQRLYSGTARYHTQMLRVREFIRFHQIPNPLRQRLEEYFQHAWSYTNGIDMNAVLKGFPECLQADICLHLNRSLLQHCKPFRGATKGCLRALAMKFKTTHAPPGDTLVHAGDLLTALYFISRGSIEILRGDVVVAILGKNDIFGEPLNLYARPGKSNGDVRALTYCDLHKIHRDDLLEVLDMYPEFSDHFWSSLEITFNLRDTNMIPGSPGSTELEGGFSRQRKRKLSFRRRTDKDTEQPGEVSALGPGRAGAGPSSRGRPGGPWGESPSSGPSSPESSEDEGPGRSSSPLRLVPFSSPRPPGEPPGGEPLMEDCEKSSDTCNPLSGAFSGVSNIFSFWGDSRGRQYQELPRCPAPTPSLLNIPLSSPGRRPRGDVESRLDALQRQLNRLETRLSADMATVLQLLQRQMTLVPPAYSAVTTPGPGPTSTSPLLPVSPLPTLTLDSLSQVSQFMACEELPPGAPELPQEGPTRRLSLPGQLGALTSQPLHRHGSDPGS
row,SMILES,"hERG current change (%, negative = inhibition) at 10uM"
1,CC(=O)N(c1ccccc1)c1nc(C)cc(C)c1C#N,12.1%
2,O=c1ccc(-c2nc3ccccc3n2Cc2ccc(Cl)cc2)c[nH]1,-76%
3,CCOc1ccc(-c2nnn(CC(=O)c3cc(OC)ccc3OC)n2)cc1,-7.91%
4,Cn1c(SCc2nc(-c3ccccc3)no2)nnc1-c1cccs1,-2.11%
5,COc1ccccc1CCNC(=O)CN1C(=O)c2ccccc2S1(=O)=O,2.11%
6,CC1CC(C)CN(c2nc(NCc3ccco3)nc(N)c2[N+](=O)[O-])C1 (stereo not drawn),-27.4%
7,COc1cc(Cl)c(C)cc1NC(=O)CSc1cc(Cl)ccc1Cl,7.31%
8,O=C(NC(=S)Nc1ccc(CN2CCOCC2)cc1)c1cccc([N+](=O)[O-])c1,10.7%
9,COc1ccc(S(=O)(=O)N2CCCC(C(=O)N3CCCC3)C2)cc1OC (stereo not drawn),4.14%
10,CCc1ccc(NC(=O)Nc2ccc3c(c2)N(C)C(=O)CS3)cc1,7.64%
11,C#CCOCCOCCOCCNc1nc(N2CCN(C(=O)Cn3cc(CC(C)O)nn3)CC2)nc(N2CCN(C(=O)Cn3cc(CC(C)O)nn3)CC2)n1 (stereo not drawn),-7.58%
12,O=C(N/N=C/c1ccncc1)c1cc([N+](=O)[O-])cc([N+](=O)[O-])c1O,4.15%
13,Cc1ccc(S(=O)(=O)N2CCN(C(=O)Cc3ccccc3)CC2)cc1,-26.1%
14,CN1CCCN(Cc2nc(-c3cccc(C(F)(F)F)c3)no2)CC1,-60.2%
15,CCN(CC)CCN(C(=O)c1ccc2ncsc2c1)c1nc2cc3c(cc2s1)OCO3.Cl,-61.8%
16,O=C(c1ccc([N+](=O)[O-])cc1)N1CCCC1,4.5%
17,CCOC(=O)N1CCC(N2Cc3cccc(C(=O)NCc4ccc5c(c4)OCO5)c3C2=O)CC1,-19.5%
18,O=S(=O)(Nc1ccc(N2CCOCC2)cc1)c1ccc2ccccc2c1,3.3%
19,COc1cc(O)c(C(CCN2CCN(c3ccccc3)CC2)c2ccc3c(c2)OCO3)c(OC)c1 (stereo not drawn),-16.6%
20,Oc1cc2c(cc1CN1CCN(c3ccc(F)cc3)CC1)OCO2,-1.5%
21,CCOC(=O)N1CCN(C(=O)c2ccc(OCC)cc2)CC1,-28.3%
22,CC1=C(c2ccccc2)[N+](=O)C2(CCCC2)N1[O-],10.3%
23,CCOCCn1c(CN2CCN(c3cccc(Cl)c3)CC2)nc2c1c(=O)n(C)c(=O)n2C,-55%

row,SMILES,"hERG current change (%, negative = inhibition) at 10uM"
1,Cc1ccc(CC(=O)NC2CCN(Cc3ccccc3)CC2)cc1,-12.7%
2,C/C(=N\OCC(=O)O)c1ccc(Cl)cc1,13.5%
3,COc1ccc(CCNC(=O)c2c(C)nc3ccccn23)cc1OC,-64.3%
4,O=C(Nc1nc2ccccc2s1)C1CCN(C(=O)c2ccco2)CC1,-41.9%
5,COc1ccc(C2C(C(=O)Nc3cccnc3)=C(C)Nc3nc(-c4cccs4)nn32)cc1 (stereo not drawn),-39.6%
6,CN(C)CCCN(C(=O)c1ccc(C(=O)c2ccccc2)cc1)c1nc2cc3c(cc2s1)OCO3.Cl,-56.3%
7,O=C(NC1CCCc2c1cnn2-c1ccccc1F)c1ccccn1 (stereo not drawn),5.09%
8,COc1ccc(CCNc2nc(C)cc(C)n2)cc1OC.Cl,17.4%
9,Cc1c(C(=O)N2CCC(C)CC2)cccc1[N+](=O)[O-],26.1%
10,CC(C)NC(=O)c1ccccc1NC(=O)Cc1ccc([N+](=O)[O-])cc1,-33.8%
11,O=C(NC(=S)Nc1ccccc1N1CCCC1)c1cccs1,7.27%
12,CC(=O)Nc1ccc(/C=C/C(=O)c2ccccc2)cc1,9.09%
13,Cc1cc(CSc2nc(C)cc(=O)[nH]2)c2ncccc2c1,-3.07%
14,Cc1nc2c(-c3ccccc3)c(C)nn2c(C)c1CCC(=O)NC(C)CCc1ccco1 (stereo not drawn),-66.6%
15,Cc1ccc(S(=O)(=O)c2nc(C)c3c(n2)CCC3)cc1,3.61%
16,CC(C)NC(=O)C1CCN(C2CCN(Cc3nc4ccccc4s3)CC2)CC1,-65.2%
17,Cc1ccc(N2CCN(c3ccc(NC(=O)CCC(=O)O)cc3)CC2)cc1,19.6%
18,COc1ccc(CNc2ncnc3ccccc23)cc1,21.7%
19,CCCCN(CC)CCCNC(=O)c1cc2c(-c3ccc(OC)c(OC)c3)nn(C)c2s1,-7.25%
20,CC(C)(CO)Nc1nc(N2CCCC2)nc(N2CCCC2)n1,-13.8%
21,Clc1c2c(nc3ccccc13)CCC2,16.4%
22,CN1CCN(c2ccccc2NC(=O)COc2ccc(Br)cc2)CC1,-58%

# From paper PMC4336329 (PLoS ONE, 2015)
